# PglD inh – C. jejuni PglD acetyltransferase inhibitors, primary screen, biochemical, DTNB colorimetric, single point; UDP-N-acetylbacillosamine N-acetyltransferase PglD (Campylobacter jejuni); purified PglD enzyme, DTNB colorimetric CoA detection; inhibition, % at 12.5 µM; 360,000 tested, 0.098% active; AID 602405, 2012; in the data active = inhibition above about 16%, passing the limit was not always enough
# NSD2 inh – NSD2 histone methyltransferase inhibitors, primary screen, biochemical, AlphaScreen, single concentration, set 2. NSD2 peptide methylation, 120 min. inhibition, % at 12.5 µM. Histone-lysine N-methyltransferase NSD2 (Homo sapiens), O96028. 310,000 tested, 0.54% active. AID 743445, 2014; in the data active = inhibition above about 50%
# Target sequence (O96028 whole entry, looked up): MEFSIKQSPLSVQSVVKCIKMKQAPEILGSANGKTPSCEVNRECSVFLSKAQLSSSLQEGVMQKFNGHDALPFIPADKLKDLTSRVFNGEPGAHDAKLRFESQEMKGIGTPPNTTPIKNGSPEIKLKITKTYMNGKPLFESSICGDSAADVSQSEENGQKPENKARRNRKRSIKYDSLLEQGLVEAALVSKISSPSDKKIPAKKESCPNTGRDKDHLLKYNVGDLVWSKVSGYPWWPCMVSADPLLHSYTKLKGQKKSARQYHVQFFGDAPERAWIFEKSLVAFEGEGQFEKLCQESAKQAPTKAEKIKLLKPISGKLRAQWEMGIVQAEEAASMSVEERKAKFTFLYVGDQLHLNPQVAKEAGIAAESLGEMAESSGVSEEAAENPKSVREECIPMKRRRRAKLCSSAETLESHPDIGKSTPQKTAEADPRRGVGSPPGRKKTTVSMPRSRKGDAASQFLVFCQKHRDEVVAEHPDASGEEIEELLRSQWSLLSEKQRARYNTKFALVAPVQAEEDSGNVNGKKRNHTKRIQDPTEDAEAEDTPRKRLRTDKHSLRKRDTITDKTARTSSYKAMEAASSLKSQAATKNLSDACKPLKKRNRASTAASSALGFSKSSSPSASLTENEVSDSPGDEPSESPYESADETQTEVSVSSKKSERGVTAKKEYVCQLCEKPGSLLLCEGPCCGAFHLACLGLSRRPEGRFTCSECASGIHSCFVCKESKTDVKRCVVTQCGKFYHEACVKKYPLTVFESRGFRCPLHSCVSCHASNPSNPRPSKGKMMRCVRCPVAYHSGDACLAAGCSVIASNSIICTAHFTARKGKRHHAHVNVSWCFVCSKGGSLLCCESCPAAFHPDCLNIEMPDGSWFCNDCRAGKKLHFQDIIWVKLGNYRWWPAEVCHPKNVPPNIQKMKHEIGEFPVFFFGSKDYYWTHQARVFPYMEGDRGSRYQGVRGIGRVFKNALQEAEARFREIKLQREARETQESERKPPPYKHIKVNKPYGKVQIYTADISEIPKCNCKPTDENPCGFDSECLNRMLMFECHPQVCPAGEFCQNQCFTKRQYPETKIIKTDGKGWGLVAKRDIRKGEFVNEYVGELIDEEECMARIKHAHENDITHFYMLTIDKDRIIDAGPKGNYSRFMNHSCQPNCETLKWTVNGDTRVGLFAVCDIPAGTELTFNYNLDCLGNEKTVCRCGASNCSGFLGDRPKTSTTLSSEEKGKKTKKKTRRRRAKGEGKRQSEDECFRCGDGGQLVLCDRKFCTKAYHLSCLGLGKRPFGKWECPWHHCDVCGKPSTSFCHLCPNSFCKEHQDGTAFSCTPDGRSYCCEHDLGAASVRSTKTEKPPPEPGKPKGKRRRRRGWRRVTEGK
# Statin myotox sup – suppressors of statin myotoxicity in C2C12 myotubes, primary screen, cell-based, single point, plate reader; C2C12 myotubes + simvastatin, ATP luminescence, 48 h; scaled: DMSO 0, geranylgeraniol control 100; rescue of ATP level, % at 7.49 µM; 330,000 tested, 0.78% active; AID 602340, 2012;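 active = mean ATP rescue above about 67%, or every replicate alone reaching that limit, limit read from the data, passing the limit was not always enough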;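 note: myotubes were challenged with 10 µM simvastatin during compound exposure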
# miR-122 sensor – miR-122 Renilla sensor signal increase in Huh7, primary screen, miR-122 inhibitor project, cell-based, single point, plate reader; activation (reporter increase), % at 12.5 µM; 340,000 tested, 0.3% active; Huh7 miR-122 Renilla luciferase sensor, 48 h; neutral wells = 0, positive control = 100; AID 602342, 2012;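 active = mean replicate activation score at least 90 and every replicate individually at or above 90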;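 note: higher luciferase means less miR-122 activity so hits act as miR-122 inhibitors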
# A number is an active result; – = inactive; · = not tested or not shown; [ ] = remark or other dose. An excerpt weighted towards active compounds, which were near 1.2% of everything screened.
SMILES,PglD inh,NSD2 inh,Statin myotox sup,miR-122 sensor
CCc1ccc(NC(=O)C(CC)Sc2nc3cc4c(cc3c(=O)n2Cc2ccco2)OCO4)cc1 (configuration not stated),–,–,–,138.5
CCC(=O)N1CCc2cc(S(=O)(=O)CCC(=O)NCCc3ccc(OC)c(OC)c3)ccc21,–,–,107,–
O=C(CNC(=O)c1cnccc1C(F)(F)F)c1cccc(Cl)c1,–,–,78,–
C[C@@H]1CN([C@@H](C)CO)C(=O)c2cccc(NC(=O)Nc3ccc4c(c3)OCO4)c2O[C@H]1CN(C)C(=O)Nc1ccccc1,–,·,–,–
Cc1cc(NC(=O)CCC(=O)N(CCC(C)C)C(C(=O)NC2CCCC2)c2cccnc2)no1 (configuration not stated),–,–,104.6,–
CC1(C(=O)O)CCCN1C(=O)c1cccc(F)c1 (configuration not stated),–,–,–,–
CC1=CC(C)(C)N2C(=O)C3(C(C#N)=C(N)OC4=C3C(=O)CC(C)(C)C4)c3cccc1c32 (configuration not stated),·,–,·,·
COc1ccccc1NC1=NCC(=O)N1Cc1ccccc1,–,–,88,–
CCOc1ccc(N2CC(C(=O)Nc3nnc(Cc4ccc(OC)cc4)s3)CC2=O)cc1 (configuration not stated),–,–,–,–
CCCN1CCN(C(=O)c2ccc(Sc3ccc(C)cc3)c(NC(C)=O)c2)CC1,·,–,79.6,–
COc1ccc(NC(=O)COc2ccccc2)c(OC)c1,–,–,98,–
CSCCC(NC(N)=O)C(=O)NCC1CCCCC1 (configuration not stated),–,–,127,–
O=C1NC[C@H](CC2CCCCC2)N(CC2CCCCC2)C1=O,–,·,107,–
COc1cc(/C=C(\C(=O)O)c2ccc(S(=O)(=O)N3CCCCC3)s2)ccc1OC(F)F,·,–,·,·
C[C@H](CO)N1C[C@H](C)[C@@H](CN(C)Cc2ccc(C(F)(F)F)cc2)Oc2ccc(NC(=O)Cc3cn(C)c4ccccc34)cc2CC1=O,–,·,115,–
CC1CN/C(=C\C(=O)c2ccccc2)C(=O)N1 (configuration not stated),–,–,117,–
CO[C@H]1CN(C)C(=O)c2cc(NC(=O)C3CC3)ccc2OC[C@H](C)N(C(=O)NC(C)C)C[C@@H]1C,–,·,–,·
COc1ccc(S(=O)(=O)N(C)C[C@@H]2Oc3ccc(NS(=O)(=O)c4ccc(F)cc4)cc3CC(=O)N([C@H](C)CO)C[C@@H]2C)cc1,·,·,–,–
COc1ccc(NC(=O)Nc2cccc3c2O[C@H](CN(C)Cc2ccc(C(=O)Nc4ccccc4N)cc2)[C@@H](C)CN([C@@H](C)CO)C3=O)cc1,–,·,·,–
C[C@@H]1CN([C@@H](C)CO)C(=O)c2cc(N(C)C)ccc2O[C@@H](C)CCCCO[C@H]1CN(C)Cc1ccc2c(c1)OCO2,–,·,–,–
NC(=O)COC(=O)[C@H](Cc1ccccc1)NS(=O)(=O)c1ccc2c(c1)OCCO2,–,–,–,–
CC(C)(C)OC(=O)N1CCC(CC2CC(c3ccccc3)=NO2)(C(=O)O)CC1 (configuration not stated),–,·,–,·
COc1ccc(OCC(=O)Nc2ccc(Cl)cc2)cc1,·,–,·,·
CN(C(=O)c1cnc(N2CCN(c3ncccn3)CC2)c2ccccc12)c1ccc(Cl)cc1,–,–,–,–
COc1ccc(OC)c(NC(=O)N2CCCc3ccccc32)c1,–,–,–,–
SMILES,PglD inh,NSD2 inh,Statin myotox sup,miR-122 sensor
Cc1cccc(NC(=O)c2ccccc2C(=O)O)c1,–,–,137,–
CCOCc1cc(C)[nH]c(=O)c1C#N,–,·,99,–
O=Nc1c(O)ccc2cc(S(=O)(=O)O)ccc12,–,–,–,·
Cc1ccc(CC2CC(=O)N(CCc3ccc4c(c3)OCO4)C2=O)cc1 (configuration not stated),–,–,147,–
CCOC(=O)N1CCN(S(=O)(=O)c2cc(OCC)ccc2OCC)CC1,–,–,–,142.6
CSc1cccc(NS(=O)(=O)c2cc(Br)cnc2N)c1,–,–,–,106.0
CC(C)n1c(/C=C/c2ccccc2)nc2ccccc21,–,–,–,192
CO[C@H]1CN(C)C(=O)c2cc(NC(=O)C3CCC3)ccc2OC[C@@H](C)N(Cc2ccc(F)cc2)C[C@H]1C,–,·,–,–

# Source: PubChem (Broad Institute)
